According to PubChem BioAssay AID1851 (National Center for Advancing Translational Sciences (NCATS), 2009):
“And” between values parts separate entries of the source, which are not always exact repeats. Equal entries are not always repeated. Hit rate of the full screen: of about 16,000 compounds, about 5,800 (36%) were called active. Another 23% or so got no clear call; they are omitted. Calls come from the whole dose curve; as a rule, active = well fitted curve in the direction sought with a large enough effect; inconclusive = small, poorly fitted or top-dose-only effect, or effect the other way; inactive = no such curve, though single readings can be large or run the other way. The list shows a part of the results. Some compounds were tested as several samples or in several runs, with calls that do not always agree.

target: Cytochrome P450 2C19 (Homo sapiens) (UniProt P33261); assay: Cytochrome panel assay with activity outcomes; conditions: recombinant CYP, pro-luciferin dealkylation, luminescence, p450-cyp2c19; series mostly up to 57.1 µM; activity, negative = inhibition: at the top concentration
Sequence (P33261 whole entry, looked up): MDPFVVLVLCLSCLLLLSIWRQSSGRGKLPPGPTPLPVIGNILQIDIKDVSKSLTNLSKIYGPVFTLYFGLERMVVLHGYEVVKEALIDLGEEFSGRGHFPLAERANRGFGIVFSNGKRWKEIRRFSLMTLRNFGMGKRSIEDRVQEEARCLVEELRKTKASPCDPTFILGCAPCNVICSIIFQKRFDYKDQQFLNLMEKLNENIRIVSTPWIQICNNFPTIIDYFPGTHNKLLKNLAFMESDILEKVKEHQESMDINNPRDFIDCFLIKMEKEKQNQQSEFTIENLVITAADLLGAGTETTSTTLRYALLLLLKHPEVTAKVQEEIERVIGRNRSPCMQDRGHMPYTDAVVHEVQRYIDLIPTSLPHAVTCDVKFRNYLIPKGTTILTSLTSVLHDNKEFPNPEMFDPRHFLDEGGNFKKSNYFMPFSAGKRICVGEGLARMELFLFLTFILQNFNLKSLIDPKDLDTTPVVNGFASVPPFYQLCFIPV
% is set by controls: 0 for no effect and ±100 for the full control effect.

| Compound | activity, negative = inhibition | AC50 |
| --- | --- | --- |
| COc1ncc2nc(-c3cn(C)c4ccccc34)c(=O)n(-c3ccccc3)c2n1 | 9.08% (inactive) |  |
| N#Cc1ccc(C(c2nnnn2Cc2ccccc2)N2CCCC2)cc1 (configuration not stated) |  | 11.2 µM (active) |
| CN[C@]1(C)[C@H]2CC[C@@H](C2)C1(C)C | -24% [at 25.6 µM] (inactive) |  |
| CC(C)c1nc2oc3ccccc3c(=O)c2c(=O)n1-c1ccccc1 | 4.63% (inactive) |  |
| CCOC(=O)Cc1c(C)nc2c(C#N)c[nH]n2c1=O | -24.9% (inactive) |  |
| CCOC(=O)CC1C(=O)NCCN1S(=O)(=O)c1ccc(Cl)c(Cl)c1 (configuration not stated) |  | 11.2 µM (active) |
| CCc1ccc(N(C(=O)c2ccoc2C)C(C(=O)NC2CCCC2)c2ccc(OC)cc2)cc1 (configuration not stated) |  | 14.1 µM (active) |
| S=C(Nc1ccc2c(c1)Cc1ccccc1-2)Nc1ccc2c(c1)Cc1ccccc1-2 | -8.36% [at 11.4 µM] (inactive) |  |
| C[C@H](NC(=O)c1ccc(Cl)c(Cl)c1)c1ccc(-c2ccccc2)cc1 |  | 1.26 µM (active) |
| O=C(c1ccncc1)N1CCC2(CCN(Cc3ccncc3)CC2)CC1 | -43.2% (inactive) |  |
| CN(C)c1ccnc(-c2cccc(NS(C)(=O)=O)c2)n1 | 20.5% (inactive) |  |
| Cc1sc2nc(C3CC3)nc(SCC(=O)N3CC(=O)Nc4ccccc43)c2c1C |  | 3.98 µM (active) |
| COc1cccc(-c2nccc(-n3ccnc3)n2)c1 |  | 2.51 µM (active) |
| CC1CCCCN1c1cc(C#N)c(C#N)cc1[N+](=O)[O-] (configuration not stated) |  | 4.47 µM (active) |
| CCOC(=O)C1=C(CSc2nc3ccccc3s2)NC(=O)NC1c1cc(C)ccc1C (configuration not stated) |  | 7.94 µM (active) |
| COc1cccc2c1C(=O)c1c(O)c3c(c(O)c1C2=O)C[C@](O)(C(=O)CO)C[C@H]3O[C@@H]1C[C@H](N)[C@H](O)[C@H](C)O1 | 14.8% [at 25.6 µM] (inactive) |  |
| Cc1ccc(CCN2CC(C(=O)NCCN3CCOCC3)CC2=O)cc1 (configuration not stated) | 0.693% (inactive) |  |
| CN(C)c1ncc2nc(-c3ccc(F)cc3)c(=O)n(Cc3ccc(F)cc3)c2n1 |  | inactive |
| Cc1ccccc1Oc1ncnc2sccc12 |  | 3.55 µM (active) |
| COc1ccc2[nH]cc(CCNc3ccnc(-c4cccnc4)n3)c2c1 |  | 1 µM (active) |
| Cc1ccc(C(=O)Nc2ccc(Cc3ccncc3)cc2)cc1[N+](=O)[O-] |  | 1.12 µM (active) |
| COc1ccccc1-c1cc(NCc2ccccc2)ncn1 |  | 7.94 µM (active) |
| Cc1ccc(NC(=O)c2ccc(CSc3nnc(-c4ccncc4)n3C)cc2)cc1 | 8.7% (inactive) |  |
| Cc1cc2nc(-c3ccc(SCC(=O)N4CCc5ccccc54)nc3)[nH]c2cc1C |  | 3.98 µM (active) |
| Cn1c(=S)c2[nH]c(SCCN3CCCC3)nc2n(C)c1=O | 57% [at 11.4 µM] (inactive) |  |

| Compound | activity, negative = inhibition | AC50 |
| --- | --- | --- |
| CC(C)(C)c1cc2cccnc2n1Cc1ccccc1 |  | 10 µM (active) |
| Cc1c(NC(=O)NC(C)N2C(=O)C3C4C=CC(C4)C3C2=O)c(=O)n(-c2ccccc2)n1C (configuration not stated) | -3.29% (inactive) |  |
| C/C(CCN1CCCc2nc(C)c(C)cc21)=N\O[C@@H](C)CN1CCCCc2nc(C)c(C)cc21 | 9.26% [at 11.4 µM] (inactive) |  |
| COc1ccc2oc(=O)c(NC(=O)C3CCCCC3)cc2c1 | -27.6% (inactive) |  |
| CCN1CCC[C@H]1CNC(=O)c1cc(S(N)(=O)=O)ccc1OC | -6.49% (inactive) |  |
| CC1=C/C(=N/O)C([C@H]2C=C(C)CC(C)(C)[C@@H]2O)C(C)(C)C1 (some centres not stated) |  | 1.58 µM (active) |
| NNS(=O)(=O)c1cc(C(=O)O)cc(C(=O)O)c1 | -25.2% [at 11.4 µM] (inactive) |  |
| COCC(=O)N1CCC2(CC1)CN(C(=O)Nc1ccc(OC)cc1)C2 | 6.33% (inactive) |  |
| O=C(Nc1ccccc1)N1CCC2(CCNCC2)CC1 | -11.1% (inactive) |  |
| COc1ccc(-c2nc3cnc(N4CCN(C)CC4)nc3n(CCc3ccccc3)c2=O)cc1 | 1.01% (inactive) |  |
| Cc1c(Cl)c([N+](=O)[O-])nn1Cc1ccc(C(=O)N/N=C\c2cc(Cl)ccc2O)o1 |  | 1.78 µM (active) |
| COc1nc(OCCNC(C)=O)nc(N(C)C)n1 | -15.3% (inactive) |  |
| Nc1ccc(Oc2ccc3nc(-c4ccccc4)c(-c4ccc([N+](=O)[O-])cc4)nc3c2)cc1 |  | 3.55 µM (active) |
| O=C(NCCC[N+]1=CC=N[C@H]1c1ccccc1)N1CCCc2nc(-c3ccc(Br)cc3)ccc21 | -32% [at 11.4 µM] (inactive) |  |
| COC(=O)N1CCC2(CCN(C(=O)NC(C)C)CC2)CC1 |  | inactive |
| Cc1nc(N=Nc2cc(S(=O)(=O)O)ccc2S(=O)(=O)O)c(COP(=O)(O)O)c(C=O)c1O | -31.8% (inactive) |  |
| CO[C@H]1[C@@H](OC(N)=O)[C@H](O)[C@@H](Oc2ccc3c(O)c(NC(=O)c4ccc(O)c(CC=C(C)C)c4)c(=O)oc3c2C)OC1(C)C | 12.6% [at 25.6 µM] (inactive) |  |
| c1ccc(C[C@@H](Nc2cccnc2)c2ccccc2)cc1 |  | 1 µM (active) |
| N#Cc1cccc(-c2nc3cnc(Oc4cccc(Cl)c4)nc3n(C3CC3)c2=O)c1 | -30.1% (inactive) |  |
| CC1CCCC(NC(=O)C2CCN(S(=O)(=O)N3CCOCC3)CC2)C1C (configuration not stated) | -28.5% (inactive) |  |
| Cc1oc(-c2cccc(Cl)c2)[n+]([O-])c1C | -28.5% (inactive) |  |
| CNc1cc(CSC)nc(SCc2ccc(Cl)c(Cl)c2)n1 |  | 0.794 µM (active) |
| COc1ccc(CNc2ncnc3ccc(-c4c(C)noc4C)cc23)c(OC)c1 |  | 10 µM (active) |
| O=c1c(-c2ccccc2)nc2cnc(Oc3cccc(Cl)c3)nc2n1C1CC1 | -83.9% (inactive) |  |
| O=C(O)CC(O)C(=O)O (configuration not stated) | 16.8% (inactive) |  |

| Compound | activity, negative = inhibition | AC50 |
| --- | --- | --- |
| O=S(=O)(O)c1ccc2cc(N=Nc3cc(S(=O)(=O)O)c4cccnc4c3O)ccc2c1 | -22.6% [at 11.4 µM] (inactive) |  |
| O=C(c1cccc(F)c1)N1CCC[C@@]2(CCN(Cc3nccs3)C2)C1 |  | 2.51 µM (active) |
| Cc1ccc(-n2c(-c3cc(C)n(C)n3)n[nH]c2=S)cc1 | 17.3% (inactive) |  |
| FC(F)Sc1ccc(N=C2NN=C(c3ccc4c(c3)OCCO4)CS2)cc1 |  | 2.24 µM (active) |
| Oc1[nH]c2ccccc2c1/C=N/c1nccs1 |  | 14.1 µM (active) |
| COC(=O)COc1ccsc1C(=O)OC | -18.3% (inactive) |  |
| COCCn1c(=O)c(-c2ccc(OC)cc2)nc2cnc(N3CCOCC3)nc21 | 1.17% (inactive) |  |
| Brc1ccc([C@H]2CN3CCSC3=N2)cc1 | -26.9% (inactive) |  |
| CC[C@](N)(CCC(=O)O)C(=O)O |  | inactive |
| COC(=O)[C@H](C)[C@@H]1C[C@@]1(C)[C@@H](NC(=O)OCc1ccccc1)c1ccccc1 |  | 0.316 µM (active) |
| O=c1c([N+](=O)[O-])cc(C(F)(F)F)cn1Cc1c(Cl)cccc1Cl |  | 7.08 µM (active) |
| CCOC(=O)C1=C(C)NC(=S)NC1c1cccc(O)c1 (configuration not stated) |  | 25.1 µM (active) |
| COCC(C)NCc1cccc(C)c1 (configuration not stated) | -18% (inactive) |  |
| COCCNc1ncnc2ccc(-c3ccccc3OC)cc12 |  | 5.01 µM (active) |
| COc1ccc2cc(CCC(C)=O)ccc2c1 |  | inactive |
| Cc1cc(C(=O)CSc2nnc(-c3ccccc3)o2)c(C)n1CC1COc2ccccc2O1 (configuration not stated) |  | 1.12 µM (active) |
| COc1ccccc1NC(=O)CN1CCN(c2ccccc2F)CC1 |  | 2.51 µM (active) |
| COC(=O)c1scc(C)c1NC(=O)Cc1ccccc1 |  | 15.8 µM (active) |
| O=C1C2C3C=CC(C3)C2C(=O)N1c1ncn[nH]1 (configuration not stated) | -7.13% (inactive) |  |
| CN(C)C(=O)c1ccc(-c2cc(NCc3cccnc3)ncn2)cc1 | 6.59% (inactive) |  |
| Cc1ccc(-n2c(=O)c3sccc3n(CC(=O)NCc3ccco3)c2=O)cc1F | 28.2% (inactive) |  |
| Cc1ccc(C)c(C(=N)c2ccccc2Cc2ccccc2)c1 |  | 1 µM (active) |
| CCCCCCCCCCCCCC(=O)O[C@H](CC(=O)O)C[N+](C)(C)C | -17.7% (inactive) |  |
| CN1CCc2c(cc(O)c(O)c2Cl)[C@H](c2cccc(Cl)c2)C1 | -27.1% (inactive) |  |
| COc1ccccc1CNc1ncnc2ccc(-c3ccc4c(c3)OCO4)cc12 |  | 3.16 µM (active) |

| Compound | activity, negative = inhibition | AC50 |
| --- | --- | --- |
| Cc1cc(NC(=O)C2CCCCC2)nc2c1c(=O)oc1ccccc12 |  | 8.91 µM (active) |
| O=C(c1ccc(Cl)cc1)N1CCN(C(=O)c2ccco2)CC1 | -25.8% (inactive) |  |
| O=C1CC2(CCCC2)CC(=O)N1CCCCNC[C@H]1COc2ccccc2O1 | -32.6% (inactive) |  |
| Cc1ccc(/C=C/C(=O)N2CC(C)CC(C)C2)o1 (configuration not stated) |  | 11.2 µM (active) |
| Clc1ccc(CSC2=NCCN2)cc1Cl | -10.9% [at 11.4 µM] (inactive) |  |
| O=C(N/N=C/c1cccc(Oc2ccccc2)c1)c1cccc(Br)c1 |  | 2.24 µM (active) |
| CN1CCN(NC(=O)c2ccccc2F)CC1 | 2.59% (inactive) |  |
| C[N+](C)(N)Cc1csc(-c2ccc(Cl)cc2)n1 | 8.52% [at 11.4 µM] (inactive) |  |
| O=[N+]([O-])c1cc(/C=N/N2CCN(C3c4ccccc4-c4ccccc43)CC2)ccc1Cl | 1.97% (inactive) |  |
| COc1ccc(C(=O)N2CCC[C@@]3(CCN(CC(C)C)C3)C2)cc1 | 6.79% (inactive) |  |
| CCc1cc(C(c2ccccc2OC)N2CCOCC2)c(NC(=O)c2ccccc2)s1 (configuration not stated) |  | 11.2 µM (active) |
| Cc1ccc([N+](=O)[O-])cc1NC(=S)NC(=O)CC(C)(C)C |  | 4.47 µM (active) |
| CSc1c(-c2ccccc2)nc2ccc(Cl)cc2c1C(=O)O | -17.1% (inactive) |  |
| Clc1ncccc1-c1nc2ccccc2n1Cc1ccccc1 |  | 28.2 µM (active) |
| COc1ccccc1N1CCN(CCCNc2cc(=O)n(C)c(=O)n2C)CC1 |  | inactive and 7.94 µM (active) |
| O=C(c1cnccn1)N1CCC2(CC1)CN(C(c1ccccc1)c1ccccc1)C2 | -22.3% (inactive) |  |
| Cc1cccc(CNc2ccnc(-c3ccoc3)n2)c1 |  | 10 µM (active) |
| CCOc1ccc(C(Nc2ccc(C)cc2)P2(=O)OCC(C)(C)CO2)cc1 (configuration not stated) |  | 25.1 µM (active) |
| C[C@@H](c1ccccc1)N1C(=O)[C@@H]2[C@H]3C(=CC[C@H]2C1=O)C(=O)[C@H]1O[C@H]1[C@H]3O | 18.8% [at 11.4 µM] (inactive) |  |
| CCCCCCCCC(=O)NCc1cc(OC)c(O)cc1I | -37.1% (inactive) |  |
| Cc1ccc(S(=O)(=O)NC(=O)OC23COCN2COC3)cc1 | 12.8% [at 11.4 µM] (inactive) |  |
| Cc1c(-n2cc(C(=O)c3cc(Cl)ccc3O)cc(C#N)c2=O)c(=O)n(-c2ccccc2)n1C | -27.3% (inactive) |  |
